Laboratory results reported in PubChem BioAssay (NCI).
“And” between values parts separate entries of the source, which are not always exact repeats. Equal entries are not always repeated. About 83,000 compounds went through this panel and 20% of them were active in at least one assay; those are over-represented in the sample as a whole.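 Plates (96-well) were seeded with cells, treated with compound at one concentration, and incubated for 48 hours before percent growth was determined.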 The source made the active and inactive calls. Where a SMILES comes first, the peptide text is derived from it. The star is where a group is joined. Trt = c1ccc(C(c2ccccc2)(c2ccccc2)*)cc1; Cbz = O=C(OCc1ccccc1)*

These molecules were tested on SR leukemia (assay: NCI-60 one-dose screen, 48 h (100 = growth as untreated, 0 = no growth, -100 = all killed)). Conditions: 10 µM unless noted.
Method: Growth inhibition of the SR human tumor cell line is measured as a screen for anti-cancer activity. Cells are grown in 96 well plates and exposed to the test compound for 48 hours. Compounds are tested at a single concentration, which is 10^-5 M for most compounds. The reported endpoint is percent growth (GI% or GIPRCNT), where numbers from 0 - 100% represent growth inhibition, and numbers from -100% - 0 represent cell death. For example, a value of 40 represents 60% growth inhibition. A value of 0 means no net growth occurred over the course of the experiment. A value of -40 indicates 40% of cells at the beginning of the experiment died by the end of the experiment. A value of -100 means all cells are dead at the end of the experiment.
NCI-60 Human Tumor Cell Lines Screen was performed using the standard one-dose NCI protocol, which is described in more detail at https://dtp.cancer.gov/discovery_development/nci-60/default.htm.
Compounds with GIPRCNT values below 10 were considered active. Activity score was based on GIPRCNT using the following formula: […]
Score is 0 for GIPRCNT values of 100 or above, 50 for GIPRCNT values of 0, and 100 for GIPRCNT values of -100.

SMILES	growth
CC(C)(C)c1ccc(O)c(C2CCCCC2)c1	84.9% (inactive)
OC(CNc1ccnc2cc(Cl)ccc12)CNc1ccnc2cc(Cl)ccc12	2.51% (active)
O=C(Nc1c(Cl)cccc1Cl)Oc1cccc2cccnc12	5.64% [100 µM] (active)
N[C@H](C(=O)O)[C@@H]1CC(Cl)=NO1	21.2% [20 µM] (inactive)
c1ccc2c(c1)Nc1cc3ccccc3cc1N2	29.2% (inactive)
NC(N)=N/N=C/c1ccc([N+](=O)[O-])o1	98.3% (inactive)
O=C(Nc1ccc(F)cc1)ON=C1CCCCC1	84.9% [100 µM] (inactive)
N#CSCc1ccc(CSC#N)c(Cl)c1	6.77% (active)
NC(=S)N/N=C\c1nccc2c(C(F)(F)C(F)(F)C(F)(F)F)cccc12	-29.4% (active)
COc1ccc2nc3cc(Cl)ccc3c(NCCNc3c4ccc(Cl)cc4nc4ccc(OC)cc34)c2c1	-29.8% (active)
NC1=CC(=O)c2ccccc2C1=O	81.3% (inactive)
CCN(CC)CCOc1ccc(-c2nc3cc(Cl)ccc3s2)cc1	-69.6% (active)
O=C(/C=C/c1cccc(Cl)c1)c1ccccc1	7.8% (active) and 11.7% (inactive)
O=C1c2cccnc2-c2nccc3c2c1nc1cc(Br)ccc13	-38.2% (active) and 17.6% (inactive)
Cc1cc(C(C)(CC(C)C)c2ccc(O)c(C)c2)ccc1O	94.6% (inactive)
O=C(/C=C/C=C/c1ccccc1)c1ccco1	16.7% (inactive)
COC(=O)c1nc(=S)[nH]c(C(=O)OC)c1C(=O)c1ccc2ccccc2c1	93.5% (inactive)
Cc1ccnc2c1ccc1c(C)ccnc12	4.34% (active)
S=C(NCCNC(=S)[S][Sn]([c]1ccccc1)([c]1ccccc1)[c]1ccccc1)[S][Sn]([c]1ccccc1)([c]1ccccc1)[c]1ccccc1	0.639% (active)
COc1cc(NS(C)(=O)=O)ccc1Nc1c2ccccc2nc2ccccc12	19.4% [2.5 µM] (inactive)

SMILES	growth
Cc1ccc(N=C=C(c2ccccc2)c2ccccc2)cc1	22.9% (inactive)
O=[N+]([O-])c1ccc2c(N=Nc3ccc4ccccc4c3O)c(O)cc(S(=O)(=O)O)c2c1	90.3% (inactive)
CC(C)(C)CC(C)(C)c1ccc(OCCSC(=N)N)cc1	-37.7% (active)
CCOC(=O)/C=C/c1ccc([N+](=O)[O-])o1	16.2% (inactive)
O=C(O)C1C2CC3C(OC(=O)C31)C2Br (stereo not given)	97.3% (inactive) and 101% (inactive)
Oc1c(Cl)c2ccccc2c2ccccc12	99.2% (inactive)
O=C(O)c1ccc2c3c(ncnc13)-c1ccccc1C2=O	98.4% (inactive)
O=C1C=CC(=O)N1C1c2ccccc2-c2ccccc21	-26.9% (active)
COc1ccc(N=N/N=c2\sc3cc(OC)ccc3n2C)cc1	88.9% (inactive)
CCCCCCCCCCCCCCNCc1ccccc1	11.8% (inactive)
CN(C)C(=O)SC1=C(c2c(Cl)cccc2Cl)C(=O)c2ccccc21	-36.3% (active)
Oc1c(Br)c(Br)c(O)c(Br)c1Br	63.2% (inactive)
CC(=O)Nc1cccc2cc(O)ccc12	108% (inactive) and 107% (inactive) and 99.6% (inactive)
CCN(CC)CC(C)(C)C(=O)/C=C/c1ccc(Cl)c(Cl)c1	10.3% (inactive)
CN(C)C(=O)c1ccc(SC(=S)NCc2ccccc2)cc1	-36.6% [100 µM] (active)
Cc1cc(N)c2ccccc2[n+]1CCCCCCCCCC[n+]1c(C)cc(N)c2ccccc21	-53% (active) and 3.2% (active)
Oc1c(Cl)cc(Cl)c2cccnc12	32.7% (inactive) and 31.9% (inactive)
COC(=O)C(CSC(c1ccccc1)(c1ccccc1)c1ccccc1)NC(=O)C(CC(N)=O)NC(=O)OCc1ccccc1 (stereo not drawn) (Cbz-Asn-Cys(Trt)-OMe; configuration not given here)	-43.7% (active)
C1=C(c2ccccc2)C(c2ccc(OCCN3CCCCC3)cc2)Oc2ccccc21 (stereo not given)	-0.379% (active)
CNc1ccc2c(c1)c1ccccc1n2C	93.9% (inactive)
